# Source: PubChem BioAssay
# SRC2 inh: human SRC2 (NCOA2) inhibition; Q15596; HEK293 GAL4-SRC2 luciferase reporter, luminescence; inhibition, % at 9 µM; 0.17% of 370,000 active; AID 651957;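 active means inhibition above the mean inhibition of all tested compounds plus 3 SD, set per campaign, cut at about 52% in these data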
# NR2F2 inh: blocks human COUP-TFII nuclear receptor | AID 686940 | HEK293T NGFI-A luciferase reporter, luminescence | 0.7% of 370,000 active | inhibition, % at 8.6 µM | P24468;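 active means inhibition above a per-plate cutoff, mean inhibition of test wells between control levels plus 3 SD, cut at about 38% in these data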;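 further: cells cotransfected with COUP-TFII expression vector driving the NGFI-A reporter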
# Target sequence (P24468 whole entry, looked up): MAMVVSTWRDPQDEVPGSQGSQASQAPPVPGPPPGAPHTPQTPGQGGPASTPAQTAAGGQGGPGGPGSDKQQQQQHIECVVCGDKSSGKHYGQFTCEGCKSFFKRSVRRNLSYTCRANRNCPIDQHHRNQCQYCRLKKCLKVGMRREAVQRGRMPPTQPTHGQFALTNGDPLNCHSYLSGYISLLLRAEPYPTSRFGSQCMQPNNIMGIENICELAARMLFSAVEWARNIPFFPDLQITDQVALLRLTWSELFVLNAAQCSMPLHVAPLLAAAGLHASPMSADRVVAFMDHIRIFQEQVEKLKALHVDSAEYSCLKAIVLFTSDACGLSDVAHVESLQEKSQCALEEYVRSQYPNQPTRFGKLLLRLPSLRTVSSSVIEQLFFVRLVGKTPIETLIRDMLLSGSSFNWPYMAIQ
# NCOA3 inh: inhibits human SRC3 coactivator; inhibition, % at 3.6 µM; AID 588352; HEK293 GAL4-SRC3 luciferase reporter, luminescence; Q9Y6Q9; 0.17% of 360,000 active;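 active means inhibition above a per-campaign cutoff, the mean of all compounds plus 3 SD, cut at about 60% in these data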;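 further: higher means less SRC3-driven luciferase light from the GAL4 reporter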
# NR5A2 inv ag: inverse agonists of human LRH-1 (NR5A2). O00482. HEK293T StAR-luciferase reporter, LRH-1 transfected, 24 h. inhibition, % at 3.6 µM. 0.13% of 360,000 active. AID 602396;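 active means inhibition above the mean inhibition of all tested compounds plus 3 SD, cut at about 73% in these data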
# SRC1 inh: human NCOA1 inhibition | Q15788 | HEK293 GAL4-SRC1 luciferase reporter, luminescence | inhibition, % at 3.6 µM | 0.12% of 360,000 active | AID 588354;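 active means inhibition above the campaign mean plus 3 SD, with each screening campaign given its own cutoff, cut at about 60% in these data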
# GalR3 antag: human GalR3 antagonism | AID 651719 | inhibition, % at 3 µM | O60755 | HEK293 GalR3-CNG cAMP membrane potential fluorescence; galR3 body fused to GalR1 C-terminus | 0.44% of 360,000 active;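 active means inhibition above the screen-wide average plus 3 SD, cut at about 13% in these data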;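 further: forskolin and galanin both at EC90 stimulate the cells; cAMP rise reported by CNG channel membrane potential dye signal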
# GalR3 conf: GalR3 (human) antagonism, confirmation; shares compounds with GalR3 antag; HEK293 GalR3 CNG cAMP biosensor, membrane potential fluorescence; galR3 fused to GalR1 carboxy tail; challenged with forskolin and galanin at EC90; inhibition, % at 3 µM; 59% of 1,600 active;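 active means inhibition above the primary screen's cutoff, the mean inhibition of all screened compounds plus 3 SD, cut at about 13% in these data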
# HEK-CNG parental: parental cell agonism counter-screen for GalR3 antagonists; shares compounds with GalR3 antag; HEK293-CNG parental cells, cAMP membrane potential fluorescence; normalised: DMSO wells 0%, forskolin wells 100%; activation, % at 3 µM; 10% of 1,600 active; AID 652268; in the data active means activation above about 1.3%
# Numbers stand for hits; . = inactive; / = not tested or not shown. Rows were chosen to be rich in hits. Some 1.1% of all compounds tested hit in one or more screens of this group.
SMILES,SRC2 inh,NR2F2 inh,NCOA3 inh,NR5A2 inv ag,SRC1 inh,GalR3 antag,GalR3 conf,HEK-CNG parental
COc1cccc2[nH]c3c(N4CCC(C)CC4)ncnc3c12,.,.,.,.,.,86,96,.
CC(C1=CCCCC1)c1cnn(C)c1 (stereo not drawn),.,.,/,/,/,/,/,/
O=C(Nc1ccccc1)OCCN1C(=O)CCC12CCC(c1ccccc1)CC2 (stereo not drawn),.,.,/,/,/,/,/,/
COC(=O)c1c(NC(=O)CCCC(=O)O)sc(C)c1C,.,.,.,.,.,.,/,/
Cc1ccc(/C=C/C(=O)Nc2ccccc2C(N)=O)cc1,.,.,.,.,.,/,.,.
CCCCC[C@H](O)/C=C/C1C(=O)C=C[C@H]1C/C=C\CCCC(=O)OC (stereo partly drawn),.,.,.,.,.,64,80,.
Cc1cc(C)c(C#N)c(SCc2[nH]nc3c2C(c2ccc(F)cc2)C(C#N)=C(N)O3)n1 (stereo not drawn),.,.,.,.,.,18.5,39.1,4.4
CCOC(=O)CC(N)c1ccc(OC)cc1 (stereo not drawn),.,.,.,.,.,13.9,12.7,.
Cc1sc2ncnc(N/N=C/c3cccc(O)c3)c2c1C,.,.,.,.,.,.,/,/
CC(C)n1c(=S)[nH]c2scc(-c3cccs3)c2c1=O,.,.,.,.,.,13,.,.
Cc1cc(C)nc(N2CCN(C(=O)CSc3nc4ccccc4nc3N3CC(C)OC(C)C3)CC2)n1 (stereo not drawn),.,.,/,/,/,/,/,/
Cc1ccc(N(CC(=O)NCc2ccco2)C(=O)CCC(=O)Nc2nccs2)cc1,.,.,.,.,.,14,.,.
COc1cc(OC)cc(-c2cc3nc(C)c(CCC(=O)NC(C)CCc4ccco4)c(C)n3n2)c1 (stereo not drawn),.,.,.,.,.,.,/,/
COc1cc(CN2CCC(CO)(Cc3cccc(C(F)(F)F)c3)CC2)ccc1F,.,.,.,.,.,.,/,/
COc1ccc(S(=O)(=O)N2CCCCCC2)cc1C(=O)Nc1ccc(C(=O)N(C)C)cc1,.,.,.,.,.,14.5,.,.
S=c1[nH]nc(-c2cc(-c3ccccc3)n[nH]2)n1N=Cc1c[nH]c2ccccc12,.,.,/,/,/,/,/,/
OC[C@H]1O[C@@H](n2cnc3c(Nc4ccccc4)ncnc32)[C@H](O)[C@@H]1O,.,.,.,.,.,.,/,/
O=C(N/N=C1\CC2CC=CC12)c1ccc(Br)cc1 (stereo not drawn),.,.,.,.,.,.,/,/
Cc1nnc(C)n1N=Cc1ccc(Cl)c([N+](=O)[O-])c1,.,.,/,/,/,/,/,/
CC1C(=O)CC(c2ccc([N+](=O)[O-])cc2)NC1c1ccc([N+](=O)[O-])cc1 (stereo not drawn),.,.,.,.,.,18,17,.
O=C(N/N=C/c1ccc(OC(F)F)cc1)c1ccc(Br)cc1,.,.,.,.,.,.,/,/
CN(C)S(=O)(=O)c1cccc(-c2cn3cccnc3n2)c1,.,.,.,.,.,/,.,.
Cc1cc(=O)oc2c(C(=O)/C=C/c3ccccc3)c(O)ccc12,.,.,.,.,.,.,/,/
CCCCCCNS(=O)(=O)c1ccc(NC(=O)C2CCCO2)cc1 (stereo not drawn),.,.,.,.,.,15,26,.
COc1ccc(COC(=O)C2=C(C)NC(=O)NC2c2ccc(O)c(OC)c2)cc1 (stereo not drawn),.,.,.,.,.,.,/,/
SMILES,SRC2 inh,NR2F2 inh,NCOA3 inh,NR5A2 inv ag,SRC1 inh,GalR3 antag,GalR3 conf,HEK-CNG parental
COc1cccc(OC)c1NC(=O)OCCN1CCCC12CCC(c1ccccc1)CC2 (stereo not drawn),/,.,/,/,/,/,/,/
O=C(NNc1ccccc1[N+](=O)[O-])Nc1ccc(Cl)c(Cl)c1,.,.,.,.,.,.,/,/
COC(=O)[C@@]12CCCCC3=C1N(CCC3)C(=O)[C@H]2CC(=O)N1CCN(C(=O)c2ccco2)CC1,.,.,/,/,/,/,/,/
Cc1ccccc1-c1cc(C(=O)O)nn1CC1CC(c2cccc([N+](=O)[O-])c2)=NO1 (stereo not drawn),.,.,.,.,.,18,.,.
CCOc1ccccc1NC(=O)c1ccc(NC(=O)c2ccco2)cc1,.,.,.,.,.,/,.,.
CCn1c(Cc2cccs2)nnc1SCC(=O)Nc1cccc2ccccc12,.,.,/,/,/,/,/,/
COCc1[nH]nc2c1C(c1ccc(OC)c(OC)c1)C(C#N)=C(N)O2 (stereo not drawn),.,.,.,.,.,.,/,/
CCOC(=O)C1=C(C)NC2=C(C(=O)CC(C)(C)C2)C1c1ccc(O)c(OCC)c1 (stereo not drawn),.,.,.,.,.,22,29,.
COc1ccccc1NC(=O)c1ccc(NC(=O)c2ccco2)cc1,.,.,.,.,.,.,/,/
CCOC(=O)c1ccc(NC(=O)Nc2nncs2)cc1,.,.,.,.,.,14,20,1.4
CC(C)CSc1nnc(N)s1,.,.,.,.,.,14,.,.
COc1ccc(C(=O)NC2CCCN(Cc3ccccc3F)C2)c(OC)c1OC (stereo not drawn),.,.,.,.,.,16,.,.
CCc1ccccc1NC(=O)Nc1cccn(Cc2ccccc2F)c1=O,.,.,.,.,.,.,/,/
CC1Oc2ccccc2C=C1/C=N/Nc1ccc(C(=O)O)cc1 (stereo not drawn),.,.,.,.,.,14,14,.
C#Cc1ccc([C@@H]2C=C(C(=O)Nc3ccccc3)O[C@H](OCC)[C@H]2CCCO)cc1,.,.,.,.,.,/,.,.
CCn1c(SCC(=O)NN=Cc2c(C)nn(-c3ccccc3)c2C)nnc1-c1ccc(OC)c(OC)c1,.,.,/,/,/,/,/,/
N#Cc1cc(-c2ccccc2)oc1NC(=O)c1ccco1,.,.,.,.,.,29,16,.
Cc1cccc(NC(=O)CSc2nnc(SCc3ccc(Cl)cc3)s2)c1,.,.,/,/,/,/,/,/
COc1ccc(NS(=O)(=O)c2ccc(NC(=O)c3ccc(N(C)S(C)(=O)=O)cc3)cc2)c(OC)c1,.,.,.,.,.,99,107,.
O=C(O)CCCn1cc(NC(=O)c2ccc(F)cc2)cn1,.,.,.,.,.,.,/,/
COc1ccc(C(=O)NC(C)c2nc3ccccc3n2C)cc1OC (stereo not drawn),.,.,.,.,.,.,/,/
CCOC(=O)c1sc(N2C(=O)C(O)=C(C(=O)c3ccc(C)o3)C2c2cccc([N+](=O)[O-])c2)nc1C (stereo not drawn),.,.,.,.,.,.,/,/
COc1ccc(C2=NN(c3nc(C(=O)O)cs3)C(O)(C(F)(F)F)C2)c(OC)c1 (stereo not drawn),.,.,.,.,.,66.4,74.0,.
COc1ccc(C(NC(C)=O)c2nccc3cc(OC)c(OC)cc23)cc1OC (stereo not drawn),.,.,.,.,.,23,.,.
